Data taken from the supplement of paper PMC6555819.

Key:
Assay in all cases: PBM binding z-score (relative to random genomic background probes); higher = stronger binding; sequences stand for … in GC…GCGATTGACAGCGTAGAATGAAGG
[1] = system: RARb homodimer (NR concentration 270 nM)
Outline: (§1)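 Binding buffer was PBS pH 7.4 with 2% milk, 0.02% Triton X-100, 1 mM DTT, 0.2 mg/mL BSA and 0.4 mg/ml salmon testes DNA. In it, ligand-free nuclear receptor dimers were incubated 1 h on custom Agilent 4×180K protein-binding microarrays carrying double-stranded probes. Antibodies against each partner (one per run) detected binding, and z-scores were calculated against random background probes after regression normalization of scanned fluorescence.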

[2] = system: RARg:RXRa (NR concentration 270 nM, RXRa partner concentration 90 nM)
Outline: as §1

[3] = system: RARg homodimer (NR concentration 270 nM)
Outline: as §1

[4] = system: RXRa DBDmut IVT, anti-RXR (DBD mutation: RXRa K156A/R161A, NR concentration 90 nM)
Outline: as §1

[5] = system: RXRa homodimer (NR concentration 180 nM)
Outline: as §1

[6] = system: THRa:RXRa (NR concentration 90 nM, RXRa partner concentration 90 nM)
Outline: as §1

[7] = system: THRa homodimer (NR concentration 90 nM)
Outline: as §1

[8] = system: VDR homodimer (NR concentration 270 nM)
Outline: as §1

ATCTCTATGTAACAAGTTCAGTGAAAGAGAGGAC
PBM binding z-score [1]: 1.49 | PBM binding z-score [2]: 0.833 | PBM binding z-score [3]: 1.3 | PBM binding z-score [4]: 0.923 | PBM binding z-score [5]: 0.533 | PBM binding z-score [6]: 0.782 | PBM binding z-score [7]: 0.323 | PBM binding z-score [8]: 2.17

CCTACTGAGCCAAAAAGGTCATTGATGCCGATAA
PBM binding z-score [1]: 4.22 | PBM binding z-score [2]: 4.3 | PBM binding z-score [3]: 4.1 | PBM binding z-score [4]: 1.49 | PBM binding z-score [5]: 5.03 | PBM binding z-score [6]: 2.86 | PBM binding z-score [7]: 1.05 | PBM binding z-score [8]: 2.73

CGAACTAGGTCGGAACAGGACAGTGAAGGATGAT
PBM binding z-score [1]: 0.127 | PBM binding z-score [2]: 0.399 | PBM binding z-score [3]: 0.643 | PBM binding z-score [4]: -0.112 | PBM binding z-score [5]: 0.169 | PBM binding z-score [6]: 1.89 | PBM binding z-score [7]: -0.442 | PBM binding z-score [8]: -0.102

TCTAGTTGGTCACGGAGGTCACCCACGACGGGTA
PBM binding z-score [1]: 4.51 | PBM binding z-score [2]: 4.85 | PBM binding z-score [3]: 5.06 | PBM binding z-score [4]: 0.865 | PBM binding z-score [5]: 5.13 | PBM binding z-score [6]: 3.66 | PBM binding z-score [7]: 2.82 | PBM binding z-score [8]: 2.79

ATATGTAGGTTATCGGGTCTTTCAGTTTGCGCAT
PBM binding z-score [1]: 1.23 | PBM binding z-score [2]: 0.844 | PBM binding z-score [3]: 0.939 | PBM binding z-score [4]: 0.92 | PBM binding z-score [5]: 1.03 | PBM binding z-score [6]: 1.08 | PBM binding z-score [7]: 1.3 | PBM binding z-score [8]: 1.44

ACTATTAGTTGACTTAGGCCAACCGATACGACGC
PBM binding z-score [1]: 0.826 | PBM binding z-score [2]: 0.899 | PBM binding z-score [3]: 0.91 | PBM binding z-score [4]: 0.805 | PBM binding z-score [5]: 0.539 | PBM binding z-score [6]: 0.898 | PBM binding z-score [7]: 0.912 | PBM binding z-score [8]: 0.435

GCTATTAGTTGTAAGGGCAACCGAATGATTCTCG
PBM binding z-score [1]: 1.47 | PBM binding z-score [2]: 0.411 | PBM binding z-score [3]: 0.637 | PBM binding z-score [4]: 0.96 | PBM binding z-score [5]: 0.441 | PBM binding z-score [6]: 1.73 | PBM binding z-score [7]: 1.18 | PBM binding z-score [8]: 0.507
